From PubChem BioAssay (NCATS) come the findings set out here.

Assay [1] deals with Lysosomal acid glucosylceramidase (Homo sapiens) (UniProt P04062). Put plainly: Glucocerebrosidase-p2 (AID 348; in the data active = potency below about 10 µM; note: potency is the fitted concentration of half-maximal effect). Conditions: purified GBA, blue fluorogenic substrate, 40 min. The gist of the method:
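Normal human glucocerebrosidase (0.2 nM) with blue fluorogenic substrate (80 uM final) in citrate/phosphate pH 5.9 with 10mM sodium taurocholate, 0.01% tween-20; 40 min RT, NaOH/glycine stop; fluorescence Ex 365/Em 440; AC50 from a titration from 0.6 nM upwards.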

The nature of assay [2]: AP1 Signaling Pathway (AID 357).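 Note: ME-180 reporter cells stimulated with EGF at its EC50 level; % is set by controls: 0 for no effect and ±100 for the full control effect.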 Conditions: ME-180 AP-1-bla reporter, EGF-induced, beta-lactamase ratio, 5 h; at 7.69 µM (top of the series) unless noted. The method, boiled down:
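Beta-lactamase reporter under AP-1 response element, ME-180 background. Stimulus: EC50 EGF. Compound exposure 5 h, 37 °C. Detection: CCF4, 2.5 h RT, 460/530 nm. Values: AC50 from titration.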

Assay [3] addresses Cytochrome P450 1A2 (Homo sapiens) (UniProt P05177). Briefly: p450-cyp1a2 (AID 410; calls by dose curve; note: potency is the fitted concentration of half-maximal effect). The gist of the method: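 Luminescent demethylation readout: Luciferin-ME (100uM, equal to Km) turned over by 20nM CYP1A2 for 60 min at room temperature after NADPH regeneration addition, following 10 min compound preincubation. Normalization used 57 uM furafylline as full inhibition.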
The nature of assay [4]: NFAT Signaling Pathway (AID 444).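 Note: carbachol stimulus at about its EC50 of 1 µM final; % is set by controls: 0 for no effect and ±100 for the full control effect.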 Conditions: Jurkat NFAT-bla M1, carbachol, beta-lactamase ratio, 5 h; at 7.69 µM (top of the series) unless noted. The method, boiled down:
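Jurkat cells carrying an NFAT-driven β-lactamase reporter and co-transfected muscarinic M1 receptor were treated with compound plus carbachol (1 uM final, an EC50 level) for 5 h at 37 °C. CCF4 loading followed for 1 h at RT; 460/530 nm ratio gave %activity.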

The nature of assay [5]: Stat Signaling Pathway (AID 446).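 Note: ME-180 cervical cancer cells given 40 pM IL-6 alongside compound; SIE-controlled beta-lactamase reporter measured as 460/530 nm FRET emission ratio; % is set by controls: 0 for no effect and ±100 for the full control effect.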 Conditions: ME-180 SIE beta-lactamase reporter, IL-6 stimulated, 5 h; at 7.69 µM (top of the series) unless noted. The gist of the method:
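Normalization used AC90 stimulation (300 pM IL-6) and AC90 inhibition (125 nM pan-JAK inhibitor at 40 pM IL-6). The underlying signal is SIE-driven beta-lactamase in ME-180 cells after 5 h IL-6 exposure with compound.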

In assay [6] the target is Glucocorticoid receptor (Homo sapiens) (UniProt P04150). Put plainly: GR-GFP Redistribution (AID 450;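 active = compounds whose dose series gives a full or clear partial fitted curve of increased nuclear translocation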; note: potency is the fitted concentration of half-maximal effect). Conditions: U2OS GR-GFP nuclear translocation, laser cytometry, 2 h.
Sequence of Glucocorticoid receptor (Homo sapiens) (P04150 whole entry, looked up): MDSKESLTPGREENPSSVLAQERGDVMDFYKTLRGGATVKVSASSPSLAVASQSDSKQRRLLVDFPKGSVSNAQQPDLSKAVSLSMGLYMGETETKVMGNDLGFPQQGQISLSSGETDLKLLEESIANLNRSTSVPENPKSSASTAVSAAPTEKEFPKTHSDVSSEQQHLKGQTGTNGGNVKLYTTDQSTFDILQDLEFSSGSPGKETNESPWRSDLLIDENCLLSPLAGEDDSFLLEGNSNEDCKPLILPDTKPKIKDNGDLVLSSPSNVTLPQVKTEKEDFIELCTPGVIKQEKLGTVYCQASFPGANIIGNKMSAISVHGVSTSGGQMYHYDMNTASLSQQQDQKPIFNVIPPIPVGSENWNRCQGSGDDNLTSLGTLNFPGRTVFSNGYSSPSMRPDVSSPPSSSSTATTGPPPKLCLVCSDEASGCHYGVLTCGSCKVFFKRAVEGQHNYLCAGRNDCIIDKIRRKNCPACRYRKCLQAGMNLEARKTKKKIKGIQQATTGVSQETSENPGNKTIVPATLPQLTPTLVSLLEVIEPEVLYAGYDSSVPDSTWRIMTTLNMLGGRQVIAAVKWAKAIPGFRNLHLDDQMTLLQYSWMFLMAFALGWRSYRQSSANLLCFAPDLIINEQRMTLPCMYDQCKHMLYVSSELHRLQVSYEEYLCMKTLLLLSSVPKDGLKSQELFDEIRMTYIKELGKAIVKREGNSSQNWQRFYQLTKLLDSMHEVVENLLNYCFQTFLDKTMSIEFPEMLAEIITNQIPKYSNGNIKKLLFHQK
For assay [7] the target is unchanged. Put plainly: GR-EFC Redistribution (AID 451; calls by dose curve; note: potency is the fitted concentration of half-maximal effect). The note with it: CHO-K1 GR-EFC translocation, beta-gal luminescence, 2 h. The method, boiled down:
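CHO-K1 cells stably expressing nuclear-localized β-gal enzyme acceptor and GR fused C-terminally to the enzyme donor fragment; ligand-driven nuclear translocation restores β-gal by complementation. Compounds titrated up to 46 uM final, 2 h at 37 °C; luminescence read.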

The target in assay [8] is Mitogen-activated protein kinase 10 (Mus musculus) (UniProt Q61831). Put plainly: JNK3 AlphaScreen Assay (AID 530).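 Note: kinase came from lysate of stimulated human HepG2 cells; signal reports phosphorylation of biotinylated GST-cJun 1-79 at Ser73 with 10 µM ATP; % is set by controls: 0 for no effect and ±100 for the full control effect.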 The gist of the method:
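Phosphorylation of biotinylated GST-cJun(1-79) at Ser73 is measured by AlphaScreen proximity luminescence. Enzyme is JNK3 in HepG2 lysates activated with interleukin-1beta and tumor necrosis factor alpha; ATP is 10 uM final.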
In general terms: In Alpha technology, singlet oxygen from a donor bead excites a nearby acceptor bead.

Assay [9] has as its target 3',5'-cyclic-AMP phosphodiesterase 4B (Homo sapiens) (UniProt Q07343). Put plainly: qHTS Assay for Inhibitors of PDE-IV (AID 607; active = well fitted activation curve with a large enough effect in the main read-out, with a control signal flat, not every such curve was filed as active; note: % of control where 0% means no effect). The method, boiled down: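 HEK293 ACTOne cells with CNG channel (1000/well), endogenous PDE4; membrane potential dye, compounds up to 22.9 uM final. Fluorescence Ex 535/Em 590; RO 20-1724 (100 uM final) as reference.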
Background: Quantitative high-throughput screening tests each substance at several concentrations.

Assay [10] is described as follows: qHTS Assay for Lipid Storage Modulators (AID 1519; calls by dose curve). The note with it: Drosophila S3 cells, BODIPY lipid droplet/cell ratio, laser cytometry, cells loaded with oleic acid; for activity change, negative = inhibition: at 57.5 µM (top of the series). The method, boiled down: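 Cells seeded at 5,000 per well were treated with compounds over a concentration series and loaded with oleic acid (400 uM, as added). Lipid droplet fluorescence (488 nm excitation, 500-530 nm channel) was read by laser-scanning cytometry and normalized to 20 uM Triacsin C.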

The target of assay [11] is Dual specificity protein kinase CLK4 (Homo sapiens) (UniProt Q9HAZ1). Put plainly: qHTS Assay for Inhibitors of CDC-like Kinase 4 (ADP-Glo Assay) (AID 1771; active = well fitted curve in the direction sought with a large enough effect; an effect the other way counts as inactive or inconclusive; note: % is set by controls: 0 for no effect and ±100 for the full control effect; nearly all actives have a fitted effect of over 70% in size). The method, boiled down:
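ADP production was read by ADP-Glo luminescence after residual ATP depletion, following 1 h room-temperature reaction of 25 nM Clk4, 1 uM ATP and 100 uM RS peptide with MgCl2, EGTA, DTT and Triton X-100.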

Assay [12] has the same target. Briefly: qHTS Assay for Inhibitors of CDC-like Kinase 4 (ADP-FP Assay) (AID 1795; active = well fitted curve in the direction sought with a large enough effect; an effect the other way counts as inactive or inconclusive;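 note: recombinant human CLK4 phosphorylating RS repeat peptide at 1 µM ATP; % is set by controls: 0 for no effect and ±100 for the full control effect; nearly all actives have a fitted effect of over 60% in size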). The method, boiled down:
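Kinase activity was measured as ADP production using Transcreener orange tracer (4 nM) and ADP antibody (1 ug/mL) fluorescence polarization, with ADP calculated from a calibration curve. The 1 h reaction contained 6.25 nM Clk4, 1 uM ATP and 100 uM RS peptide at pH 7.5 with Mg2+.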

In assay [13] the target is Ubiquitin carboxyl-terminal hydrolase 1 (Homo sapiens) (UniProt O94782). Put plainly: Inhibitors of USP1/UAF1: Pilot qHTS (AID 504865; active = well fitted curve in the direction sought with a large enough effect; an effect the other way counts as inactive or inconclusive;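 note: rhodamine fluorescence freed from ubiquitin-rhodamine substrate followed over time; top concentration of the series differs between compounds; % is set by controls: 0 for no effect and ±100 for the full control effect; nearly all actives have a fitted effect of over 35% in size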). The method, boiled down: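 Deubiquitinase activity followed as kinetic rhodamine fluorescence release from 150 nM Ub-Rho. 1 nM USP1/UAF1 with compound, after 15 min room-temperature preincubation, in HEPES pH 7.8 buffer containing TCEP, EDTA, BSA and Tween-20.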
Sequence of Ubiquitin carboxyl-terminal hydrolase 1 (Homo sapiens) (O94782 whole entry, looked up): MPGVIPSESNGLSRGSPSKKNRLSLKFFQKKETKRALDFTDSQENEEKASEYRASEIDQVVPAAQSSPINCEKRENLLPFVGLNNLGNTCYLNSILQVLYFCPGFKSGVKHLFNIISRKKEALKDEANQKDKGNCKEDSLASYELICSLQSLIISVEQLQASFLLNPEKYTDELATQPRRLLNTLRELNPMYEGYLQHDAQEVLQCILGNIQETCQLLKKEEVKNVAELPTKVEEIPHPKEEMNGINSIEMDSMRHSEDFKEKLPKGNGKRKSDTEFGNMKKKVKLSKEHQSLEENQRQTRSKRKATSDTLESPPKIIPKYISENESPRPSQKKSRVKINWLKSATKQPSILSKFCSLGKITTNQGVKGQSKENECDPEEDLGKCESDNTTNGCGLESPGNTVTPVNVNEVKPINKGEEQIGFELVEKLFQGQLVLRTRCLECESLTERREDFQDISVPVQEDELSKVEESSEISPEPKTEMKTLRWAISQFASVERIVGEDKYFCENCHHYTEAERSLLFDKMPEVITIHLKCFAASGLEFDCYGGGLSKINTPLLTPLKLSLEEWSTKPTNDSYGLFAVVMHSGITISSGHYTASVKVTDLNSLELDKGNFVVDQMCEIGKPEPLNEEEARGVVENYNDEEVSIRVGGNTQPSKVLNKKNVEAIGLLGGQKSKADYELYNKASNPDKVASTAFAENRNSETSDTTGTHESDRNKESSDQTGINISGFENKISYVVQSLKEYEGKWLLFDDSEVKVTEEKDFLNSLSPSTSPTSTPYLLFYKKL

Assay [14] in a line: Confirmation and Secondary Assay for Modulators of Hemoglobin Beta Chain Splicing at IVS2 654 locus (AID 910; active = well fitted curve in the direction sought with a large enough effect; an effect the other way counts as inactive or inconclusive;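 note: per-well total GFP intensity by laser scanning cytometry after 2-day treatment; % of control where 0% means no effect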). The method, boiled down: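 HeLa cells stably carrying EGFP interrupted by mutant beta-globin IVS2-654 intron (CMV-driven) were treated with compound for 2 days at 37C; corrected splicing was scored as total peak GFP intensity per well (488 nm excitation, 500-520 nm emission).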

The nature of assay [15]: qHTS Assay for Identification of Small Molecule Agonists for Hypoxia Response Element Signaling Pathway (AID 914; active = well fitted activation curve with a large enough effect in the signal ratio, with a control signal flat, not every such curve was filed as active; the % refers to the signal ratio; note: % of control where 0% means no effect). The note with it: ME-180 (cervical carcinoma) HRE-bla reporter, beta-lactamase ratio, CoCl2, 17 h; activation: stronger effect = higher value. The method, boiled down:
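Read-out: CCF4 FRET ratio of 460nm to 530nm emission (excitation 405nm) after 2.5 hours at room temperature, taken from HRE-bla ME-180 cells that had been exposed to compound and EC50 CoCl2 for 17 hours.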

The nature of assay [16]: Confirmation and Secondary Assay for Modulators of Hemoglobin Beta Chain Splicing at IVS2 705 locus (AID 930; active = well fitted curve in the direction sought with a large enough effect; an effect the other way counts as inactive or inconclusive;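 note: HeLa cells stably expressing the EGFP-705 splicing reporter; GFP fluorescence per well restored by corrected splicing of the IVS2-705 intron in EGFP; % of control where 0% means no effect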). The gist of the method: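 HeLa EGFP-705 reporter; 500 cells/well, o/n 37C 5% CO2; cpd 2 d; 488 ex/500-520 em laser scan; total peak GFP intensity/well. Ref: 500 nM […] antisense PNA.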
A short description of assay [17]: Primary qHTS for inhibitors of nuclear receptor binding SET domain protein 2 (NSD2) in an isogenic RCH-ACV NSD2 p.E1099K mutant (9B) (AID 1645876; active = well fitted curve in the direction sought with a large enough effect; an effect the other way counts as inactive or inconclusive; note: potency is the fitted concentration of half-maximal effect; nearly all actives have a fitted effect of over 70% in size).
A short description of assay [18]: Primary qHTS for inhibitors of nuclear receptor binding SET domain protein 2 (NSD2) in an RCH-ACV wild type WT cells (2C) (AID 1645877; active = well fitted curve in the direction sought with a large enough effect; an effect the other way counts as inactive or inconclusive; note: potency is the fitted concentration of half-maximal effect; nearly all actives have a fitted effect of over 70% in size).
Assay [19] has as its target Glutathione peroxidase 1 (Homo sapiens) (UniProt P07203). Briefly: Primary qHTS Assay for Inhibitors of Recombinant Selenoprotein Glutathione Peroxidase 1 (GPX1) (AID 1845191; active = well fitted curve in the direction sought with a large enough effect; an effect the other way counts as inactive or inconclusive; note: nearly all actives have a fitted effect of over 65% in size). The gist of the method: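 GPX1 10 nM, GR 100 nM, GSH 1 mM, NADPH 0.5 mM, CHP 0.5 mM (final). 30-min cpd preincubation, RT. Ex340/Em450 read t=0, t=15 min.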
The target of assay [20] is Phospholipid hydroperoxide glutathione peroxidase GPX4 (Homo sapiens) (UniProt P36969). Put plainly: Primary qHTS Assay for Inhibitors of Recombinant Selenoprotein Glutathione Peroxidase 4 (GPX4) (AID 1845192; active = well fitted curve in the direction sought with a large enough effect; an effect the other way counts as inactive or inconclusive; note: % is set by controls: 0 for no effect and ±100 for the full control effect; nearly all actives have a fitted effect of over 65% in size). Conditions: outcome: dose series up to 50 µM unless noted. The gist of the method:
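qHTS, GR-coupled: GPX4 200 nM + cpd 30 min RT → GSH 1 mM, NADPH 0.5 mM, GR 100 nM → CHP 0.5 mM start; fluor 340/450 at t0 and t15 min; no-enzyme wells as control.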

Assay [21] can be described thus: qHTS drug screen for cell cycle checkpoint inhibitors in PARPi-resistant BRCA-mutant ovarian cancer cell lines. (AID 1963452; calls by dose curve). Conditions: PEO1/OlaR viability, CellTiter-Glo luminescence, 96 h, stronger effect = lower value. The gist of the method:
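PEO1, PEO4 and PEO1/OlaR ovarian cancer cells, 600 per well, exposed 96 h at 37C to a dilution series. Viability read by CellTiter-Glo luminescence, normalized to DMSO and empty wells; activity summarized as Z-AUC.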

The mark [22] stands for this setting: measured here: cell count channel max response.
Where [23] appears, read: measured here: lipid channel max response.

SMILES strings stand for the structures. Records with an inconclusive call do not appear. Calls of active or inactive are those of the source. Unless noted, calls come from the whole dose curve; as a rule, active = well fitted curve in either direction with a large enough effect (not every such curve was filed as active); inconclusive = small, poorly fitted or top-dose-only effect, or another doubt; inactive = flat fitted curve, though single readings scatter.

Sequence of 3',5'-cyclic-AMP phosphodiesterase 4B (Homo sapiens) (Q07343 whole entry, looked up): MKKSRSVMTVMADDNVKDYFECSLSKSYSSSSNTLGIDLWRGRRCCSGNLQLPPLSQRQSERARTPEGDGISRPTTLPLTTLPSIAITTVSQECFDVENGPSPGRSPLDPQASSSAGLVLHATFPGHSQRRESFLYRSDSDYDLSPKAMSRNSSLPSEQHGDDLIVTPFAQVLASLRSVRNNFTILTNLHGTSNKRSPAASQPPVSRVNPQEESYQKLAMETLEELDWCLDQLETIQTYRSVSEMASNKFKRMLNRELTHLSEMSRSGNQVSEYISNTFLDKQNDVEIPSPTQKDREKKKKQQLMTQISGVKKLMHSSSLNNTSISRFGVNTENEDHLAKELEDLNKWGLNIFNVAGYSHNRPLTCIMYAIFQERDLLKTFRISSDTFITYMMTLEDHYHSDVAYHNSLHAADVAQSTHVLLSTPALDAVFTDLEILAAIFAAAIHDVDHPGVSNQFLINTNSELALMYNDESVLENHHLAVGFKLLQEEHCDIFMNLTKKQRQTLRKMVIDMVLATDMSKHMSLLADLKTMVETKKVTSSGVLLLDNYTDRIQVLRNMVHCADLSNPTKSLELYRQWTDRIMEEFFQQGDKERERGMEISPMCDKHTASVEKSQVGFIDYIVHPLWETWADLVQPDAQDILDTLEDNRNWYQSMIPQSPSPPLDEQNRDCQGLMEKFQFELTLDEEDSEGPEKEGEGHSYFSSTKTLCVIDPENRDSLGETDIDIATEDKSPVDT
Sequence of Lysosomal acid glucosylceramidase (Homo sapiens) (P04062 whole entry, looked up): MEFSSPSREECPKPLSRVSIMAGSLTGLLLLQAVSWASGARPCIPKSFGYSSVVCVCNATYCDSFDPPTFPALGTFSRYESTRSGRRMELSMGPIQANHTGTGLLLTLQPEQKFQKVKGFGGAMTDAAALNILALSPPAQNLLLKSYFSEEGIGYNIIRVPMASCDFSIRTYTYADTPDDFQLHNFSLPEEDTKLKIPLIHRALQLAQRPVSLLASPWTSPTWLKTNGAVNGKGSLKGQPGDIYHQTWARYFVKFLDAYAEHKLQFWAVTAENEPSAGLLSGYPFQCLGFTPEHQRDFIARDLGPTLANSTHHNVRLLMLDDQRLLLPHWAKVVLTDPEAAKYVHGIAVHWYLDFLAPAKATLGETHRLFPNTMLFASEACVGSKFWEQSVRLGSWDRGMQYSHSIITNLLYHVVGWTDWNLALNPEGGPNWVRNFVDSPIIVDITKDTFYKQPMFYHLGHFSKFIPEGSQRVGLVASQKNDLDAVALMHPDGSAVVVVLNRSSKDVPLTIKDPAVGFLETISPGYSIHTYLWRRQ
Sequence of Cytochrome P450 1A2 (Homo sapiens) (P05177 whole entry, looked up): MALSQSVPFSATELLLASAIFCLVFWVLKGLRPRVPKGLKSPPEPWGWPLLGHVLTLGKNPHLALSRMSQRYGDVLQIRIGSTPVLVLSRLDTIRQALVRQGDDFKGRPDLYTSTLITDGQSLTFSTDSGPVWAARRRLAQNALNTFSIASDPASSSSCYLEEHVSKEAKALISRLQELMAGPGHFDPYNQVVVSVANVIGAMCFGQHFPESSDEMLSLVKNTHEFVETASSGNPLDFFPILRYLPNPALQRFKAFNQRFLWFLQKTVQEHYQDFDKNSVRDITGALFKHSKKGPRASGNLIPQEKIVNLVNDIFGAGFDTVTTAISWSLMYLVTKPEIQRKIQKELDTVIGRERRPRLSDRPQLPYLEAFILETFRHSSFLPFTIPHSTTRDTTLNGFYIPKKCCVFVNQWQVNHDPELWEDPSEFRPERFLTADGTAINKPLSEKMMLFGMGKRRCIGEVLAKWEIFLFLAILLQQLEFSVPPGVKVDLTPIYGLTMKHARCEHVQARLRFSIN
Sequence of Dual specificity protein kinase CLK4 (Homo sapiens) (Q9HAZ1 whole entry, looked up): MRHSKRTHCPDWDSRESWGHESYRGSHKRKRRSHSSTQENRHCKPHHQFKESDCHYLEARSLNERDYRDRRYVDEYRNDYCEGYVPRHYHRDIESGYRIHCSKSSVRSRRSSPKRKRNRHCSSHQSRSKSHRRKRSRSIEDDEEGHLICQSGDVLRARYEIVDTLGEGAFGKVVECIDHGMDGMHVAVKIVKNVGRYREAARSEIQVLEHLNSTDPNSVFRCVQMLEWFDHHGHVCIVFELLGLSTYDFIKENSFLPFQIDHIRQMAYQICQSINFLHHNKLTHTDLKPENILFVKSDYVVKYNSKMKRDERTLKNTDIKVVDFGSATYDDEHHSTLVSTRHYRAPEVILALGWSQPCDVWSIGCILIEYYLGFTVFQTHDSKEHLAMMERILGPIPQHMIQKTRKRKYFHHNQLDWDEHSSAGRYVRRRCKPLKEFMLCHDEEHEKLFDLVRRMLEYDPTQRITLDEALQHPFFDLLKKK
Sequence of Glutathione peroxidase 1 (Homo sapiens) (P07203 whole entry, looked up): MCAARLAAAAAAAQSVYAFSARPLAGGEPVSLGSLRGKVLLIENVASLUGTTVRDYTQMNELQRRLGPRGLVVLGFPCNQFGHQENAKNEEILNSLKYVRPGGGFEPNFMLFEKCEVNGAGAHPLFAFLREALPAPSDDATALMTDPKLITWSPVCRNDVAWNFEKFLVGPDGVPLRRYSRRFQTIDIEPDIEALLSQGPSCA
Sequence of Phospholipid hydroperoxide glutathione peroxidase GPX4 (Homo sapiens) (P36969 whole entry, looked up): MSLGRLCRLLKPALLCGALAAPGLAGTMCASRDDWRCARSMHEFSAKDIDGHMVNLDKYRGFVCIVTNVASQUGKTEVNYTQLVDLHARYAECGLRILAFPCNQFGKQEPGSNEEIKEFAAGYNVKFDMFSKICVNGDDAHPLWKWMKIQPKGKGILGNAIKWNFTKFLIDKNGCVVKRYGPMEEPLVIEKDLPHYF

In the case of `O=c1c(-c2cc(F)cc(F)c2)nc2cnc(N3CCOCC3)nc2n1C[C@H]1CCCO1`, the Potency in assay [1] is > 11.4 µM (inactive); in [3] it was 2.51 µM (active); in assay [6], > 9.22 µM (inactive); in assay [7] it was > 46 µM (inactive). Also, the activity change, negative = inhibition in [2] was 10.4% (inactive); in assay [4], -16% (inactive); in assay [10] it was 5.53% (inactive). The activity, negative = inhibition in assay [5] was 0.32% (inactive). For the same compound, the result in [8] was inactive. Moreover, the Potency entry in assay [9], in [11], in [12] and in assay [13] was “inactive” throughout. The max response worked out at 8.91% in [10] (setting [22]) and 13.4% in assay [10] (setting [23]).

On to `CNc1ncncc1-c1ccccc1OC`, for which the Potency is > 11.4 µM (inactive) in [1], 1.58 µM (active) in assay [3], > 46 µM (inactive) in assay [6] and > 46 µM (inactive) in assay [7]. Further, the values for the activity change, negative = inhibition in [2], in assay [4] and in assay [10] were -10.6% (inactive), 8.73% (inactive) and 5.61% (inactive), respectively. Further, the activity, negative = inhibition in [5] is 6.99% (inactive). The outcome in assay [8], in [14] and in assay [16] was inactive. Besides, the Potency entry in [9] and in assay [13] was “inactive” each time. In assay [15], the activation was 5.66% (inactive). Further, the max response in assay [10] (setting [22]) turned out to be 8.32%; in assay [10] (setting [23]), 13.5%.

Consider `Cn1cc(-c2ccc(-c3cncc(Cl)c3N3CCC4(CCNC4=O)CC3)cc2)cn1`, for which the figures for the Potency in assay [17] and in assay [18] were 8.33 µM (active) and 0.833 µM (active), respectively. In addition, the Potency result in assay [19] and in assay [20] was “inactive” each time. The results for the Z-AUC in assay [21], in assay [21] (measured here: PEO1 parental Z-AUC) and in assay [21] (measured here: PEO4 Z-AUC) were -1.1 (inactive), -0.614 and -1.18, respectively.

In the case of `CC(C)NC(=O)N1CC[C@@]2(CCCN(C(=O)c3cccn3C)C2)C1`, the Potency in [1] is > 11.4 µM (inactive); in assay [7], > 46 µM (inactive). For the same compound, the activity change, negative = inhibition in assay [2] is 12.3% (inactive); in assay [4], -8.88% (inactive); in assay [10], 3.5% (inactive). In addition, the Potency result in assay [3] and in assay [9] was “inactive” in each case. Moreover, the activity, negative = inhibition in [5] is -1.46% (inactive). For the same compound, the result in assay [8] was inactive. The results for the max response in assay [10] (setting [22]) and in assay [10] (setting [23]) were -17.7% and -8.74%, respectively.
